Among the test systems are HCT-15 colon; HT29 colon; SNB-19 CNS; U251 CNS; PC-3 prostate; SK-MEL-5 melanoma; UACC-62 melanoma; LOX IMVI melanoma; SK-MEL-28 melanoma; SK-MEL-2 melanoma; EKVX NSCLC; SN12C renal; UO-31 renal; TK-10 renal; ACHN renal; CAKI-1 renal; A498 renal; CCRF-CEM leukemia; MOLT-4 leukemia.
Common to all, as to assay: NCI-60 one-dose screen, 48 h (100 = growth as untreated, 0 = no growth, -100 = all killed)
Common to all, as to settings: 10 µM unless noted

Our source for the growth values is PubChem BioAssay (NCI).

Structures are written as SMILES. The panel holds about 83,000 compounds, 20% with a hit somewhere; the sample as a whole holds those more often.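 Note: values are percent growth. 100 is the growth of untreated cells, values between 100 and 0 indicate rising inhibition; between -100 and 0 indicates cell death.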 Unmarked numbers belong to inactive results. Calls of active or inactive are those of the source. The calls were made as follows: active = growth percent below 10; inactive = the rest.

Regarding `CN1C(N2CCN(S(=O)(=O)c3ccccc3)CC2)=NS(=O)(=O)c2ccccc21`, the growth with HCT-15 colon is 113%; with HT29 colon, 104%; with SNB-19 CNS, 104%; with U251 CNS, 99.7%; in the test on PC-3 prostate it was 98.9%; with SK-MEL-5 melanoma, 104%. For the same molecule, the growth in the test with UACC-62 melanoma was 94.4%; in the test with LOX IMVI melanoma, 96%; in the test on SK-MEL-28 melanoma, 103%; with SK-MEL-2 melanoma, 56.7%; in the test on EKVX NSCLC it was 111%; in the test with SN12C renal, 90.7%. Moreover, the growth in the test on UO-31 renal is 72.4%; with TK-10 renal it was 114%; in the test on ACHN renal it was 106%; with CAKI-1 renal, 104%; with A498 renal, 155%; with CCRF-CEM leukemia it was 118%. Also, the growth with MOLT-4 leukemia is 178%.
Take `COc1cccc(-c2nc3occn3c2-c2ccnc(NCCNS(=O)(=O)c3cccc4ccccc34)n2)c1`: the growth is 103% in the test with HCT-15 colon; 96.7% in the test with HT29 colon; 97.8% with SNB-19 CNS; 108% with U251 CNS; 99.6% in the test with PC-3 prostate; 98.8% with SK-MEL-5 melanoma. The growth is 93.7% in the test on UACC-62 melanoma; 102% in the test on LOX IMVI melanoma; 115% in the test on SK-MEL-28 melanoma; 107% with SK-MEL-2 melanoma; 114% in the test with EKVX NSCLC; 103% in the test on SN12C renal. Besides, the growth in the test with UO-31 renal is 85.7%; with TK-10 renal, 123%; in the test on ACHN renal it was 99.6%; with CAKI-1 renal, 86.6%; in the test on CCRF-CEM leukemia, 123%; with MOLT-4 leukemia it was 97.4%.
`COc1cc(NC(C)CCCNC(=O)CCC(=O)NCCCNCCCCCCCCCCNCCCNC(=O)CCC(=O)NCCCC(C)Nc2cc(OC)cc3cccnc23)c2ncccc2c1` (centres undefined): the growth in the test on HCT-15 colon was 99.1% [8 µM]; with HT29 colon, 73.6% [8 µM]; in the test with SNB-19 CNS it was 60.5% [8 µM]; in the test with U251 CNS, 50.8% [8 µM]; with PC-3 prostate it was 78.2% [8 µM]; with SK-MEL-5 melanoma, 91% [8 µM]. Also, the growth with UACC-62 melanoma was 89.4% [8 µM]; in the test on LOX IMVI melanoma, 51.1% [8 µM]; in the test with SK-MEL-28 melanoma, 86.8% [8 µM]; in the test with SK-MEL-2 melanoma, 93.4% [8 µM]; in the test with EKVX NSCLC it was 73.7% [8 µM]; in the test on SN12C renal it was 41.3% [8 µM]. Moreover, the growth is 96.3% [8 µM] in the test on UO-31 renal; 100% [8 µM] in the test on TK-10 renal; 96.7% [8 µM] in the test on ACHN renal; 97.3% [8 µM] with CAKI-1 renal; 66.6% [8 µM] in the test on CCRF-CEM leukemia; 76.8% [8 µM] in the test on MOLT-4 leukemia.
With `Cn1cc(-c2nc(-c3c[nH]c4c(Cl)nccc34)cs2)c2cc(F)ccc21`, the growth in the test on HCT-15 colon was 99.2%; with HT29 colon, 87.8%; in the test on SNB-19 CNS it was 98%; in the test with U251 CNS, 85.8%; in the test with PC-3 prostate, 92.9%; in the test with SK-MEL-5 melanoma, 94.5%. Besides, the growth with UACC-62 melanoma was 97.5%; with LOX IMVI melanoma it was 109%; in the test on SK-MEL-28 melanoma, 112%; with SK-MEL-2 melanoma it was 95.6%; with EKVX NSCLC it was 94.2%; in the test on SN12C renal it was 98.6%. Further, the growth in the test on UO-31 renal was 103%; in the test with TK-10 renal, 95%; in the test with ACHN renal it was 114%; with A498 renal, 83.2%; with CCRF-CEM leukemia, 97.8%.
Consider `O=C1NN(C(=O)c2ccccc2)C(c2ccc(Cl)c(Cl)c2)=C/C1=C\c1ccc([N+](=O)[O-])cc1`, for which the growth was 71.8% in the test on HCT-15 colon; 101% in the test on HT29 colon; 58.7% in the test on SNB-19 CNS; 69.7% with U251 CNS; 46.7% in the test on PC-3 prostate; 86.8% in the test on SK-MEL-5 melanoma. Further, the growth was 70.3% in the test on UACC-62 melanoma; 86.9% in the test with LOX IMVI melanoma; 111% in the test with SK-MEL-28 melanoma; 100% in the test with SK-MEL-2 melanoma; 88.3% with EKVX NSCLC; 92.3% in the test on SN12C renal. The growth in the test on UO-31 renal was 61.9%; in the test on TK-10 renal it was 106%; in the test on ACHN renal, 90.3%; in the test with CAKI-1 renal, 77.1%; in the test on A498 renal, 80.4%; with CCRF-CEM leukemia, 88.5%.
For the molecule `COc1ccc2[nH]c(=O)c(CN3CCN(c4nccc(-c5ccc(Cl)cc5)n4)CC3)cc2c1`, the growth in the test with HCT-15 colon was 91.8%; in the test with HT29 colon, 78.2%; in the test on SNB-19 CNS, 78.8%; in the test with U251 CNS, 81.2%; with PC-3 prostate, 73.6%; in the test on SK-MEL-5 melanoma, 94.6%. Besides, the growth in the test on UACC-62 melanoma was 94.4%; with LOX IMVI melanoma, 99.6%; with SK-MEL-28 melanoma, 95.8%; with SK-MEL-2 melanoma, 93.1%; in the test on EKVX NSCLC, 96.4%; with SN12C renal it was 88.8%. Further, the growth in the test with UO-31 renal was 80.7%; in the test with TK-10 renal it was 104%; with ACHN renal it was 81.9%; in the test on CAKI-1 renal, 86.7%; in the test on CCRF-CEM leukemia it was 85.1%; in the test on MOLT-4 leukemia, 75.5%.
`CCOC(=O)C1=C(C)NC(SCc2cc(=O)oc3ccc(F)cc23)=N[C@@H]1c1cccc2ccccc12`: the growth in the test on HCT-15 colon was 93%; in the test with HT29 colon it was 98.5%; in the test with SNB-19 CNS, 101%; with U251 CNS, 102%; with PC-3 prostate, 87.8%; with SK-MEL-5 melanoma, 99.9%. In addition, the growth with UACC-62 melanoma is 86%; in the test with LOX IMVI melanoma, 99.9%; with SK-MEL-28 melanoma, 109%; in the test on SK-MEL-2 melanoma, 85%; with EKVX NSCLC it was 114%; in the test with SN12C renal, 93.3%. Further, the growth was 79.9% with UO-31 renal; 105% in the test with TK-10 renal; 91.9% in the test on ACHN renal; 87.8% in the test on CAKI-1 renal; 102% in the test with CCRF-CEM leukemia; 84.7% with MOLT-4 leukemia.
Turning to `CCCCCCOc1ccc(/C=N/Nc2cc(C)nc3ccc(Cl)cc23)cc1`, the growth in the test with HCT-15 colon was -87.2% (active); in the test with HT29 colon it was -42.3% (active); in the test on SNB-19 CNS, 2.26% (active); in the test with U251 CNS, -68.2% (active); with PC-3 prostate, -39.4% (active); in the test on SK-MEL-5 melanoma, 81.4%. In addition, the growth is 76.8% in the test on UACC-62 melanoma; -94.5% (active) with LOX IMVI melanoma; -30.3% (active) with SK-MEL-28 melanoma; 93.9% in the test on SK-MEL-2 melanoma; 56.2% in the test with EKVX NSCLC; -84.6% (active) in the test on SN12C renal. Moreover, the growth with UO-31 renal was -89.8% (active); with TK-10 renal, -51.4% (active); in the test on ACHN renal, -92% (active); in the test on CAKI-1 renal, 3.33% (active); with CCRF-CEM leukemia it was -9.5% (active); with MOLT-4 leukemia, -26% (active).
